The supplement of paper PMC6089552
Hit rate of the full screen: of about 3,200 compounds, about 300 (9.4%) showed activity. This excerpt belongs to a sample that is enriched for actives. Values without a mark were called inactive.

Test system: A673/TR/shEF
Experiment: cell viability (LOESS-normalised, relative to median of negative controls) (log2 ratio); higher = more viable cells (less compound effect), active = hit call of the paper (over 3 MAD below the median)
Conditions: treatment time: 72 h
Summary of the method: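 Viability of A673/TR/shEF Ewing sarcoma cells was determined by CellTiter-Glo luminescence. The cells, at 1,500 per well in 384-well plates, were grown with or without doxycycline from 24 h before compound addition to switch on EWS-FLI1 shRNA knockdown, then exposed for three days to library compounds at two or more concentrations or to DMSO controls. Signals were LOESS-corrected plate by plate, normalised to the negative-control median and log2-transformed.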

[1] = 0.103 µM, library screen: screen3, EWS-FLI1 expression: high (no doxycycline)
[2] = 0.103 µM, library screen: screen3, EWS-FLI1 expression: low (doxycycline-induced shRNA knockdown)
[3] = 0.308 µM, library screen: screen3, EWS-FLI1 expression: high (no doxycycline)
[4] = 0.308 µM, library screen: screen3, EWS-FLI1 expression: low (doxycycline-induced shRNA knockdown)
[5] = 0.926 µM, library screen: screen3, EWS-FLI1 expression: high (no doxycycline)
[6] = 0.926 µM, library screen: screen3, EWS-FLI1 expression: low (doxycycline-induced shRNA knockdown)
[7] = 2.8 µM, library screen: screen3, EWS-FLI1 expression: high (no doxycycline)
[8] = 2.8 µM, library screen: screen3, EWS-FLI1 expression: low (doxycycline-induced shRNA knockdown)
[9] = 8.3 µM, library screen: screen3, EWS-FLI1 expression: high (no doxycycline)
[10] = 8.3 µM, library screen: screen3, EWS-FLI1 expression: low (doxycycline-induced shRNA knockdown)
[11] = 25 µM, library screen: screen3, EWS-FLI1 expression: high (no doxycycline)
[12] = 25 µM, library screen: screen3, EWS-FLI1 expression: low (doxycycline-induced shRNA knockdown)
[13] = 0.25 µM, library screen: screen1, EWS-FLI1 expression: high (no doxycycline)
[14] = 0.25 µM, library screen: screen1, EWS-FLI1 expression: low (doxycycline-induced shRNA knockdown)
[15] = 2.5 µM, library screen: screen1, EWS-FLI1 expression: high (no doxycycline)
[16] = 2.5 µM, library screen: screen1, EWS-FLI1 expression: low (doxycycline-induced shRNA knockdown)
[17] = 0.25 µM, library screen: screen2, EWS-FLI1 expression: high (no doxycycline)
[18] = 0.25 µM, library screen: screen2, EWS-FLI1 expression: low (doxycycline-induced shRNA knockdown)
[19] = 2.5 µM, library screen: screen2, EWS-FLI1 expression: high (no doxycycline)
[20] = 2.5 µM, library screen: screen2, EWS-FLI1 expression: low (doxycycline-induced shRNA knockdown)
[21] = 0.025 µM, library screen: screen1, EWS-FLI1 expression: high (no doxycycline)
[22] = 0.025 µM, library screen: screen1, EWS-FLI1 expression: low (doxycycline-induced shRNA knockdown)
[23] = 25 µM, library screen: screen1, EWS-FLI1 expression: high (no doxycycline)
[24] = 25 µM, library screen: screen1, EWS-FLI1 expression: low (doxycycline-induced shRNA knockdown)

CC(=O)O[C@@]12CO[C@@H]1C[C@H](O)[C@@]1(C)C(=O)[C@H](O)C3=C(C)[C@@H](OC(=O)[C@H](O)[C@@H](NC(=O)OC(C)(C)C)c4ccccc4)C[C@@](O)([C@@H](OC(=O)c4ccccc4)[C@H]21)C3(C)C was tested, and the “cell viability (log2)” value [1] was -2.68 (active), the “cell viability (log2)” value [2] was -0.934 (active) and the “cell viability (log2)” value [3] was -2.8 (active). The “cell viability (log2)” value [4] was -1.01 (active), the “cell viability (log2)” value [5] was -2.92 (active) and the “cell viability (log2)” value [6] was -1.04 (active). For the same compound, the “cell viability (log2)” value [7] was -2.83 (active), the “cell viability (log2)” value [8] was -1.04 (active) and the “cell viability (log2)” value [9] was -2.98 (active). The “cell viability (log2)” value [10] was -1.06 (active), the “cell viability (log2)” value [11] was -2.84 (active) and the “cell viability (log2)” value [12] was -1.01 (active).
In the case of [Na+].[Na+].[Na+].[O]=[V]([O-])([O-])[O-], the “cell viability (log2)” value [1] is reported as 0.0642, the “cell viability (log2)” value [2] is reported as 0.11 and the “cell viability (log2)” value [3] is reported as -0.00412. The “cell viability (log2)” value [4] was 0.0414, the “cell viability (log2)” value [5] was 0.0791 and the “cell viability (log2)” value [6] was 0.0822. For the same compound, the “cell viability (log2)” value [7] was 0.0816, the “cell viability (log2)” value [8] was 0.153 and the “cell viability (log2)” value [9] was 0.102. For the same compound, the “cell viability (log2)” value [10] was 0.022, the “cell viability (log2)” value [11] was 0.0273 and the “cell viability (log2)” value [12] was 0.0301.
O=C(Nc1ccncc1)c1cc(-c2ccccc2)nc2ccccc12 was tested, and the “cell viability (log2)” value [13] was 0.0994, the “cell viability (log2)” value [14] was 0.0756 and the “cell viability (log2)” value [15] was 0.0606. The “cell viability (log2)” value [16] was -0.00485.
COC(=O)C[C@H]1C(C)(C)C(OC)=C2CC3=C4CC(=O)O[C@@H](c5ccoc5)[C@]4(C)CCC3[C@@]1(C)C2=O (some centres undefined) was tested, and the “cell viability (log2)” value [13] was 0.0817, the “cell viability (log2)” value [14] was 0.1 and the “cell viability (log2)” value [15] was 0.101. The “cell viability (log2)” value [16] was 0.109.
With Nc1ncnc2c1nc(Br)n2C1OC2COP(=O)(O)OC2C1O (centres undefined) the “cell viability (log2)” value [17] was 0.279, the “cell viability (log2)” value [18] was 0.0361 and the “cell viability (log2)” value [19] was 0.103. The “cell viability (log2)” value [20] was 0.0822.
In the case of CC1=C(/C=C/C(C)=C/C=C/C(C)=C/C=C/C=C(C)/C=C/C=C(C)/C=C/[C@@]23O[C@]2(C)C[C@@H](O)CC3(C)C)C(C)(C)C[C@H](O)C1, the “cell viability (log2)” value [13] is reported as 0.0858, the “cell viability (log2)” value [14] is reported as 0.0984 and the “cell viability (log2)” value [15] is reported as 0.143. For the same compound, the “cell viability (log2)” value [16] was 0.132.
COc1ccc2c(c1)[C@@]1(C)CCC(=O)C[C@@H]1CC2 was tested, and the “cell viability (log2)” value [13] was 0.0574, the “cell viability (log2)” value [14] was 0.0238 and the “cell viability (log2)” value [15] was 0.0895. The “cell viability (log2)” value [16] was 0.0859.
In the case of CC(C)c1ccc2c(c1)CCC1C(C)(CN)CCCC21C (centres undefined), the “cell viability (log2)” value [13] is reported as 0.0133, the “cell viability (log2)” value [14] is reported as -0.0819 and the “cell viability (log2)” value [15] is reported as 0.122. For the same compound, the “cell viability (log2)” value [16] was 0.00337.
In the case of Fc1cccc(CN(C2=NCCN2)c2c(Cl)cccc2Cl)c1, the “cell viability (log2)” value [17] is reported as 0.243, the “cell viability (log2)” value [18] is reported as 0.118 and the “cell viability (log2)” value [19] is reported as 0.138. The “cell viability (log2)” value [20] was 0.0968.
CC(=O)/C=C/C1C(C)(O)CCC2C(C)(C)CCCC21C (centres undefined) was tested, and the “cell viability (log2)” value [13] was 0.0886, the “cell viability (log2)” value [14] was 0.136 and the “cell viability (log2)” value [15] was 0.148. For the same compound, the “cell viability (log2)” value [16] was 0.139.
COc1cccc(C(=O)NCCN2CCN(c3ccc(Cl)cc3)CC2)c1 was tested, and the “cell viability (log2)” value [17] was 0.184, the “cell viability (log2)” value [18] was 0.2 and the “cell viability (log2)” value [19] was 0.0849. The “cell viability (log2)” value [20] was 0.0867.
In the case of Cc1nc(Nc2ncc(C(=O)Nc3c(C)cccc3Cl)s2)cc(N2CCN(CCO)CC2)n1, the “cell viability (log2)” value [1] is reported as -0.00181, the “cell viability (log2)” value [2] is reported as -0.0394 and the “cell viability (log2)” value [3] is reported as -0.125. The “cell viability (log2)” value [4] was -0.364, the “cell viability (log2)” value [5] was -0.395 (active) and the “cell viability (log2)” value [6] was -0.907 (active). For the same compound, the “cell viability (log2)” value [7] was -0.393 (active), the “cell viability (log2)” value [8] was -1.27 (active) and the “cell viability (log2)” value [9] was -0.457 (active). For the same compound, the “cell viability (log2)” value [10] was -1.34 (active), the “cell viability (log2)” value [11] was -0.706 (active) and the “cell viability (log2)” value [12] was -1.33 (active).
For O=C(O)c1cn(-c2ccccc2)nc1-c1ccc(F)cc1, the “cell viability (log2)” value [13] was 0.0839, the “cell viability (log2)” value [14] was -0.00121 and the “cell viability (log2)” value [15] was 0.0458. The “cell viability (log2)” value [16] was -0.135.
With CNCCNS(=O)(=O)c1cccc2cnccc12 the “cell viability (log2)” value [21] was 0.0336, the “cell viability (log2)” value [22] was 0.0964 and the “cell viability (log2)” value [13] was 0.0201. The “cell viability (log2)” value [14] was 0.0846, the “cell viability (log2)” value [17] was 0.191 and the “cell viability (log2)” value [18] was 0.0995. The “cell viability (log2)” value [15] was -0.0144, the “cell viability (log2)” value [16] was 0.076 and the “cell viability (log2)” value [19] was 0.114. The “cell viability (log2)” value [20] was 0.037, the “cell viability (log2)” value [23] was -0.0615 and the “cell viability (log2)” value [24] was -0.521.
NC(N)=NCCNS(=O)(=O)c1cccc2cnccc12 was tested, and the “cell viability (log2)” value [21] was 0.216, the “cell viability (log2)” value [22] was 0.0306 and the “cell viability (log2)” value [13] was 0.259. The “cell viability (log2)” value [14] was 0.000334, the “cell viability (log2)” value [17] was 0.159 and the “cell viability (log2)” value [18] was 0.0697. For the same compound, the “cell viability (log2)” value [15] was -0.325 (active), the “cell viability (log2)” value [16] was 0.117 and the “cell viability (log2)” value [19] was 0.11. For the same compound, the “cell viability (log2)” value [20] was 0.0282, the “cell viability (log2)” value [23] was -0.105 (active) and the “cell viability (log2)” value [24] was 0.0777.
For O=S(=O)(NCCNC/C=C/c1ccc(Br)cc1)c1cccc2cnccc12, the “cell viability (log2)” value [21] was 0.026, the “cell viability (log2)” value [22] was 0.000211 and the “cell viability (log2)” value [13] was 0.096. For the same compound, the “cell viability (log2)” value [14] was 0.0474, the “cell viability (log2)” value [17] was 0.108 and the “cell viability (log2)” value [18] was 0.000615. For the same compound, the “cell viability (log2)” value [15] was 0.0846, the “cell viability (log2)” value [16] was -0.0121 and the “cell viability (log2)” value [19] was 0.194. The “cell viability (log2)” value [20] was 0.0705, the “cell viability (log2)” value [23] was 0.00409 and the “cell viability (log2)” value [24] was 0.217.
NCCNS(=O)(=O)c1cccc2cnccc12 was tested, and the “cell viability (log2)” value [21] was 0.261, the “cell viability (log2)” value [22] was -0.0195 and the “cell viability (log2)” value [13] was 0.263. For the same compound, the “cell viability (log2)” value [14] was -0.0436, the “cell viability (log2)” value [17] was 0.125 and the “cell viability (log2)” value [18] was 0.144. For the same compound, the “cell viability (log2)” value [15] was -0.101 (active), the “cell viability (log2)” value [16] was 0.0153 and the “cell viability (log2)” value [19] was 0.077. For the same compound, the “cell viability (log2)” value [20] was 0.0865, the “cell viability (log2)” value [23] was -0.0355 and the “cell viability (log2)” value [24] was 0.14.
